Screening results: PubChem, The Scripps Research Institute Molecular Screening Center
A selection: hits, their analogues and other compounds. The true share with any hit is near 4.1%.
DAX1 inh-1: blocks DAX1 repression of SF-1 activated StAR promoter | hit rate 1.1% among 370,000 | inhibition, % at 6.8 µM | HEK293T StAR-luciferase reporter, SF-1/DAX-1 repression relief;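 active = inhibition above the mean over all tested compounds plus 3 SD, cut at about 3.6% in these data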;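 also: 0% = DAX-1 cells with DMSO and 100% = cells lacking DAX-1 with DMSO; higher inhibition means more luminescence from relief of DAX-1 repression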
DAX1 inh-2: inhibits human nuclear receptor DAX1. P51843. HEK293 Gal4-DAX1 luciferase reporter, luminescence. inhibition, % at 6.75 µM. hit rate 0.99% among 340,000;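 active = inhibition above the mean over all tested compounds plus 3 SD, cut at about 4.2% in these data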;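 also: 0% = DAX1-transfected cells with DMSO and 100% = empty-vector control cells with DMSO; inhibition shows as a rise in luminescence from relieved DAX1 repression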
ssDAF12 agonist: S. stercoralis DAF-12 activation, primary screen. HEK293 ssDAF-12/GRIP1 lit1-tk-luc reporter, luminescence; % of 3 µM dafachronic acid response. activation, % at 6.8 µM. hit rate 1% among 370,000;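 active = activation above the mean over all tested compounds plus 3 SD, cut at about 0.9% in these data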;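 also: 0% = DMSO-only wells and 100% = 3 µM delta7-dafachronic acid wells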
hcDAF-12 act: activators of H. contortus DAF-12 nuclear receptor; HEK293 hcDAF-12 lit1-tk-luc reporter, luminescence; 0% DMSO, 100% Δ7-dafachronic acid; activation, % at 6.8 µM; hit rate 1.4% among 370,000;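 active = activation above the mean of all tested compounds plus 3 SD, cut at about 5.5% in these data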;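 also: 100% = response to 3 µM Δ7-dafachronic acid high control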
hgDAF12 agonist: agonists of H. glycines DAF-12 nuclear receptor; activation, % at 6.8 µM; hit rate 1.8% among 370,000; AID 687014; HEK293 GAL4-hgDAF12 UAS-luciferase reporter, agonist luminescence; normalized to butyrate control;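 active = activation above a cutoff set at the mean of all screened compounds plus 3 SD, cut at about 10% in these data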;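 also: 0% = DMSO wells and 100% = sodium butyrate wells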
hgDAF12 conf: hgDAF-12 agonism, confirmation assay | shares compounds with hgDAF12 agonist | HEK293 GAL4-hgDAF12 luciferase reporter, agonist mode; percent of butyrate response | activation, % at 6.8 µM | hit rate 80% among 3,300;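 active = mean activation over triplicate wells above the hit cutoff derived from the earlier primary screen, cut at about 11% in these data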;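 also: 0% = DMSO low control and 100% = 2 mM sodium butyrate high control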
LXR ag 2: LXR-beta agonism as DAF-12 counter-screen | activation, % at 6.8 µM | 3,300 tested, under 10 active | HEK293 Gal4-LXR luciferase reporter, 24 h | shares compounds with hgDAF12 agonist | AID 743051;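 active = mean activation of the triplicate above a set limit carried over from the primary screen, none filed active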
Target sequence (P55055 whole entry, looked up, the tested form may be a part): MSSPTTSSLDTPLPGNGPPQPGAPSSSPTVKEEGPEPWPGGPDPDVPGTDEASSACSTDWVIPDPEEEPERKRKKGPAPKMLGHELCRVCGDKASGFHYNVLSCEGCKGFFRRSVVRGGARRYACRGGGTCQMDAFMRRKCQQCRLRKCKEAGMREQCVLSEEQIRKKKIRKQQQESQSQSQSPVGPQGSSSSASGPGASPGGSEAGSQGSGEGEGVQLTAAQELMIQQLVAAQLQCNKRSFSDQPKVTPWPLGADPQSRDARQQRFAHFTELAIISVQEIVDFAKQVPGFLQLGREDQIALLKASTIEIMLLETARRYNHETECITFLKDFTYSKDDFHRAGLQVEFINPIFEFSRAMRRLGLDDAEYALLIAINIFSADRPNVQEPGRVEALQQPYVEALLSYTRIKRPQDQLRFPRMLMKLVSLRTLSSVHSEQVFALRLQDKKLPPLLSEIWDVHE
* = called active by the depositor; · = no result shown.

SMILES	DAX1 inh-1	DAX1 inh-2	ssDAF12 agonist	hcDAF-12 act	hgDAF12 agonist	hgDAF12 conf	LXR ag 2
Cc1ccsc1/C=N/NC(=O)c1ccc2ccccc2c1	3	1	0	2	14*	11*	0
c1ccc(C2=Nc3ccccc3NC(c3ccccc3)C2)cc1 (stereo unspecified)	3	3	0	1	14*	15*	0
COc1cc(SC)ccc1C(=O)NCCOc1ccc(F)cc1	3	1	-1	4	17*	10	0
O=C(Nc1ccn(Cc2ccccc2)n1)c1ccc(F)cc1	0	-1	1	4	17*	13*	0
Nc1c(C(=O)Nc2ccccc2)sc2nc(N3CCOCC3)c3c(c12)CCCC3	3.8*	0	1	2	15*	5	0
Cc1cc(C)n(-c2ncccc2[N+](=O)[O-])n1	-1	0	0	1	0	·	·
CSc1ccccc1NC(=O)c1ccc(N2CCCC2=O)cc1	4	1	-1	1	5	·	·
CCCCOc1ccc(C(=O)n2ccc3ccc(-c4ccc5ccn(Cc6ccc(OC)cc6)c5c4)cc32)cc1	-2	·	-1	-1	-2	·	·
COC1CCN(C(=O)c2cc(COc3cc(C)ccc3C)on2)CC1	0	1	-1	-2	2	·	·
Clc1ccccc1-c1nnc2sc(-c3ccc4c(c3)OCO4)nn12	-2	0	-1	-1	2	·	·
O=C(N/C=C/c1ccccc1)c1ccccc1	3	2	1	4	15*	16*	1
O=C(CC(Nc1ccc(Cl)cc1)C(=O)O)c1ccccc1 (stereo unspecified)	3	1	1.2*	4	14*	20*	1
COc1ccc(S(=O)(=O)N2CCCc3nc(-c4ccc(Br)cc4)ccc32)cc1	0	·	-1	0	1	·	·
CN(C)CCNc1ncnc2c1ncn2[C@H]1CN(Cc2cccnc2)C[C@@H](CO)O1	1	·	-1	0	24*	-1	0
COc1cccc(-c2nnc(-c3ccc(C)o3)o2)c1	4.1*	0	0	5	14*	19*	1
CC1CCCCN1C(=O)c1cc(-c2ccc(Cl)c(Cl)c2)on1 (stereo unspecified)	0	1	-1	-1	7	·	·
O=C(N/N=C/c1cccc([N+](=O)[O-])c1)c1ccc2c(c1)OCCO2	2	1	0	3	16*	12*	1
CC(C)NC(=O)N(C)C[C@H]1Oc2ccc(NC(=O)C3CC3)cc2C(=O)N([C@H](C)CO)C[C@@H]1C	0	0	-1	-2	0	·	·
O=S(=O)(NCC1CCN(c2ccc(S(=O)(=O)N3CCOCC3)cc2)CC1)c1ccc(F)cc1	-1	-2	-1	-2	-2	·	·
CN(C)CCCNC(=S)N(CCCO)Cc1cc2cc3c(cc2[nH]c1=O)OCO3	1	0	0	5	16*	0	0
COc1cc(NC(=O)[C@@H](Cc2ccccc2)NC(=O)[C@H]2O[C@@H](n3ccc(=O)[nH]c3=O)[C@H](O)[C@@H]2O)cc(OC)c1OC	1	·	-1	0	0	·	·
COc1ccccc1CN1CCc2c([nH]c3ccccc23)C1	0	1	-1	3	-1	·	·
CC(=O)NCCC1CCCCN1C(=O)c1cc(COc2cc(C)ccc2C)on1 (stereo unspecified)	2	1	1	5	16*	13*	1
C=CCn1c(=O)c(C(=O)Nc2ccccc2C(=O)OCC)c(O)c2ccccc21	-1	0	-1	1	-1	·	·
CC(/C=N/NC(=O)c1nn(C)c(C)c1Br)=C\c1ccccc1	2	2	0	3	14*	9	0
COC(=O)C1CN(CC(C)C)CCS(=O)(=O)N1Cc1cccc(Cl)c1 (stereo unspecified)	0	·	-2	-1	0	·	·
CC(=O)Nc1ccc(C(=O)CSc2cc(C)c3cccc(C)c3n2)cc1	0	-1	-1	0	-2	·	·
O=C(Nc1ccccc1F)c1ccc2sc([C@@H]3O[C@H](CO)[C@H](O)[C@H](O)[C@H]3O)nc2c1	1	·	0	2	14*	8	0
Cc1ccc(NC(=O)Nc2ccc(F)cc2)cc1Cl	0	0	0	2	15*	11*	0
